# The panel holds about 79,000 compounds, 15% with a hit somewhere; the sample as a whole holds those more often. Values without a mark were called inactive. Active and inactive are the calls of the source. Cut-off read from the data, not from the text of the source: active = growth inhibition above about 70%; inactive = the rest.
# Experiments:
# [1] = NCI Yeast Anticancer Drug Screen. Data for the sgs1 strain (AID 173);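 note: 0% = growth of vehicle-only control cultures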; details: S. cerevisiae sgs1 mutant, stronger effect = higher value
# Method in brief: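 Growth of a yeast strain bearing a defined genetic alteration is measured after compound treatment. Inhibition is expressed relative to vehicle-only controls.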
# [2] = NCI Yeast Anticancer Drug Screen. Data for the mlh1 rad18 strain (AID 175); details: S. cerevisiae mlh1 rad18 strain growth inhibition, stronger effect = higher value
# Method in brief: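 Read-out is yeast growth inhibition, calculated against vehicle-only controls. The compound was applied to a strain engineered with DNA damage repair alterations.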
# [3] = NCI Yeast Anticancer Drug Screen. Data for the rad18 strain (AID 177); details: S. cerevisiae rad18 mutant growth inhibition, stronger effect = higher value
# Method in brief: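 Growth of the mutant yeast strain after compound exposure, normalised to vehicle-only cultures.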
# [4] = NCI Yeast Anticancer Drug Screen. Data for the rad52 strain (AID 147);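 note: 0% = growth of vehicle-treated control cultures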; details: S. cerevisiae rad52 mutant growth inhibition, stronger effect = higher value
# Method in brief: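 Compounds are applied to a genetically defined yeast strain lacking normal DNA damage repair, and inhibition of growth is expressed relative to cultures given vehicle only.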
# [5] = NCI Yeast Anticancer Drug Screen. Data for the wt1 strain (AID 149);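 note: 0% = growth of vehicle-treated wt1 cultures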; details: S. cerevisiae wt1 strain (SPY 50644) growth inhibition, stronger effect = higher value
# Method in brief: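 The wt1 strain was treated with compounds, and growth was compared with vehicle-treated cultures to give inhibition.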
# [6] = NCI Yeast Anticancer Drug Screen. Data for the rad50EPP+ strain (AID 151);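 note: 0% = growth of vehicle-treated control cultures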; details: S. cerevisiae rad50 mutant strain, stronger effect = higher value
# Method in brief: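 Compounds were applied to the rad50EPP+ yeast strain, which bears a defined DNA repair alteration, and growth inhibition was determined relative to vehicle-treated cultures.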
# [7] = NCI Yeast Anticancer Drug Screen. Data for the rad50 strain (AID 155);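 note: 0% = growth of vehicle-only cultures of the same strain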; details: S. cerevisiae rad50 strain growth inhibition, stronger effect = higher value
# Method in brief: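 Cells are treated with compound, grown, and their growth is then scored against vehicle-only cultures of the same repair-deficient yeast strain.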
# [8] = NCI Yeast Anticancer Drug Screen. Data for the mec2-1 strain (AID 157); details: S. cerevisiae mec2-1 strain, stronger effect = higher value
# Method in brief: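 Strain: mec2-1 (DNA repair/cell cycle alteration). Compound exposure, then growth measured; inhibition expressed relative to vehicle.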
# [9] = NCI Yeast Anticancer Drug Screen. Data for the rad14 strain (AID 159);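 note: 0% = growth of vehicle-treated control cultures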; details: S. cerevisiae rad14 strain growth inhibition, stronger effect = higher value
# Method in brief: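 Readout: yeast growth inhibition, referenced to vehicle-only cultures. Strain bears a defined alteration in DNA damage repair.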
# [10] = NCI Yeast Anticancer Drug Screen. Data for the sgs1 mgt1 strain (AID 161);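 note: 0% = growth of cultures given vehicle only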; details: S. cerevisiae sgs1 mgt1 strain, at 50.0 µM, stronger effect = higher value
# Method in brief: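 Test agents were incubated with a DNA-repair-mutant yeast strain. Growth was then read and compared against vehicle-treated controls.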
# [11] = NCI Yeast Anticancer Drug Screen. Data for the CLN2oe strain (AID 163);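 note: 0% = growth of vehicle-only control cultures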; details: S. cerevisiae CLN2oe strain, stronger effect = higher value
# Method in brief: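 Growth of a genetically modified yeast strain is measured after compound exposure and compared with cultures given vehicle alone.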
# [12] = NCI Yeast Anticancer Drug Screen. Data for the cln2 rad14 strain (AID 165);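 note: 0% = growth equal to vehicle treated cultures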; details: S. cerevisiae cln2 rad14 strain, at 50.0 µM, stronger effect = higher value
# Method in brief: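 Compounds are applied to the cln2 rad14 yeast strain, and growth is then compared with that of vehicle-treated cultures to give inhibition.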
# [13] = NCI Yeast Anticancer Drug Screen. Data for the bub3 strain (AID 167); details: S. cerevisiae bub3 mutant strain, stronger effect = higher value
# Method in brief: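 Part of a panel of yeast mutants defective in DNA damage repair or cell cycle regulation. Each strain is grown with compound, and inhibition is calculated relative to solvent-treated cultures.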
# [14] = NCI Yeast Anticancer Drug Screen. Data for the wt2 strain (AID 169);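 note: 0% = growth of vehicle-treated yeast cultures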; details: S. cerevisiae wt2 strain growth inhibition, stronger effect = higher value
# Method in brief: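 This strain belongs to a panel of yeast strains with defined genetic alterations in DNA damage repair or cell cycle control. Compounds are applied, and growth inhibition is measured against vehicle-treated cultures.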
# [15] = NCI Yeast Anticancer Drug Screen. Data for the mlh1 strain (AID 171);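 note: 0% = growth of vehicle-treated control cultures of the same strain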; details: S. cerevisiae mlh1 strain growth inhibition, stronger effect = higher value
# Method in brief: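 Growth of the mutant yeast strain after compound exposure, expressed as inhibition relative to vehicle-only controls.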
smiles,measurement,setting,value
O=C1c2ccccc2C(=O)c2cc(S(=O)(=O)Nc3ccccc3)ccc21,growth inhibition,[1]; at 33.0 µM,22%
same,growth inhibition,[1]; at 100.0 µM,18%
same,growth inhibition,"[2]; at 5.0 µM (retest, dose inferred, filed as 0.5)",77% (active)
same,growth inhibition,"[2]; at 50.0 µM (retest, dose inferred, filed as 5.0)",75% (active)
same,growth inhibition,[2]; at 50.0 µM,97.7% (active)
same,growth inhibition,[3]; at 1.2 µM,0%
same,growth inhibition,[3]; at 3.7 µM,2%
same,growth inhibition,[3]; at 11.0 µM,9%
same,growth inhibition,[3]; at 33.0 µM,19%
same,growth inhibition,[3]; at 100.0 µM,-78%
COc1cc([C@@H]2c3cc4c(cc3[C@@H](OC3OC5COC(C)OC5C(O)C3O)[C@H]3COC(=O)[C@H]23)OCO4)cc(OC)c1O (stereo not given in full),growth inhibition,[4]; at 1.2 µM,1%
same,growth inhibition,[4]; at 3.7 µM,4%
same,growth inhibition,[4]; at 11.0 µM,20%
same,growth inhibition,[4]; at 33.0 µM,51%
same,growth inhibition,[4]; at 100.0 µM,81% (active)
same,growth inhibition,[5]; at 1.2 µM,-1%
same,growth inhibition,[5]; at 3.7 µM,-2%
same,growth inhibition,[5]; at 11.0 µM,-2%
same,growth inhibition,[5]; at 33.0 µM,-1%
same,growth inhibition,[5]; at 100.0 µM,-13%
same,growth inhibition,[6]; at 1.2 µM,-9%
same,growth inhibition,[6]; at 3.7 µM,-3%
same,growth inhibition,[6]; at 11.0 µM,2%
same,growth inhibition,[6]; at 33.0 µM,9%
same,growth inhibition,[6]; at 100.0 µM,23%
same,growth inhibition,[7]; at 1.2 µM,0%
same,growth inhibition,[7]; at 3.7 µM,4%
same,growth inhibition,[7]; at 11.0 µM,20%
same,growth inhibition,[7]; at 33.0 µM,61%
same,growth inhibition,[7]; at 50.0 µM,11.6%
same,growth inhibition,[7]; at 100.0 µM,89% (active)
same,growth inhibition,[8]; at 1.2 µM,-3%
same,growth inhibition,[8]; at 3.7 µM,0%
same,growth inhibition,[8]; at 11.0 µM,4%
same,growth inhibition,[8]; at 33.0 µM,2%
same,growth inhibition,[8]; at 50.0 µM,11.6%
same,growth inhibition,[8]; at 100.0 µM,4%
same,growth inhibition,[9]; at 1.2 µM,-2%
same,growth inhibition,[9]; at 3.7 µM,-2%
same,growth inhibition,[9]; at 11.0 µM,3%
same,growth inhibition,[9]; at 33.0 µM,2%
same,growth inhibition,[9]; at 100.0 µM,12%
same,growth inhibition,[10],13.8%
same,growth inhibition,[11]; at 1.2 µM,-2%
same,growth inhibition,[11]; at 3.7 µM,-6%
same,growth inhibition,[11]; at 11.0 µM,-4%
same,growth inhibition,[11]; at 33.0 µM,-4%
same,growth inhibition,[11]; at 100.0 µM,-6%
same,growth inhibition,[12],11.3%
same,growth inhibition,[13]; at 1.2 µM,-7%
same,growth inhibition,[13]; at 3.7 µM,-8%
same,growth inhibition,[13]; at 11.0 µM,0%
same,growth inhibition,[13]; at 33.0 µM,-12%
same,growth inhibition,[13]; at 50.0 µM,4.5%
same,growth inhibition,[13]; at 100.0 µM,-5%
same,growth inhibition,[14]; at 1.2 µM,-3%
same,growth inhibition,[14]; at 3.7 µM,-2%
same,growth inhibition,[14]; at 11.0 µM,-4%
same,growth inhibition,[14]; at 33.0 µM,-3%
same,growth inhibition,[14]; at 100.0 µM,3%
same,growth inhibition,[15]; at 1.2 µM,-4%
same,growth inhibition,[15]; at 3.7 µM,-3%
same,growth inhibition,[15]; at 11.0 µM,-1%
same,growth inhibition,[15]; at 33.0 µM,0%
same,growth inhibition,[15]; at 100.0 µM,7%
same,growth inhibition,[1]; at 1.2 µM,-3%
same,growth inhibition,[1]; at 3.7 µM,-3%
same,growth inhibition,[1]; at 11.0 µM,1%
same,growth inhibition,[1]; at 33.0 µM,5%
same,growth inhibition,[1]; at 100.0 µM,16%
same,growth inhibition,[3]; at 1.2 µM,-4%
same,growth inhibition,[3]; at 3.7 µM,-2%
same,growth inhibition,[3]; at 11.0 µM,-2%
same,growth inhibition,[3]; at 33.0 µM,6%
same,growth inhibition,[3]; at 100.0 µM,18%

# Source: PubChem BioAssay (NCI)
